# Data from ChEMBL document CHEMBL3988442, “University of Dundee, Small-Polar-MMV Screening Library” (2021).
# How the values were obtained:
# [1] = target: T1, Aspartate--tRNA(Asp/Asn) ligase (Mycobacterium tuberculosis (strain ATCC 25618 / H37Rv)) (UniProt P9WFW3); assay: Assay for Asp RNA synthetase-1 from Mycobacterium tuberculosis; format: functional; design: scale not given: direction of the effect not stated beside the values; details: 30 µM; further: in the data most compounds retested in dose-response had high values
# T1 sequence (whole entry): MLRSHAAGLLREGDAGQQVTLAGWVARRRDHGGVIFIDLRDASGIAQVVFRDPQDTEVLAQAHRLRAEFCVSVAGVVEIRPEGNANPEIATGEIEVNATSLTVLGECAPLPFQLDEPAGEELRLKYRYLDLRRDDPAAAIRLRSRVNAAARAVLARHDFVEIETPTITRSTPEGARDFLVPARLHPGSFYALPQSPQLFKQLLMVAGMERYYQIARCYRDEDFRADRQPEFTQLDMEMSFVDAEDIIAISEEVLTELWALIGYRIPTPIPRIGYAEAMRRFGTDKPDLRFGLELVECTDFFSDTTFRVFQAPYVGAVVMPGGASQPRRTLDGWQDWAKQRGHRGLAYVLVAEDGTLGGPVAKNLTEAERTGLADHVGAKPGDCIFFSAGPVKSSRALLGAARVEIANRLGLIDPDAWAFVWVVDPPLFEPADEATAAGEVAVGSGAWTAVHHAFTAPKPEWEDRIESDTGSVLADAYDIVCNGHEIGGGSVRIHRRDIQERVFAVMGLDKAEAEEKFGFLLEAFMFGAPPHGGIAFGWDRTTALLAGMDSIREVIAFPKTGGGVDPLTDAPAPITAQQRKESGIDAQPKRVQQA
# [2] = target: Shiga toxin 2 (Escherichia coli O157:H7) (UniProt P09385+P09386); assay: E. coli 0.157:H7 Shiga Toxin SOP - stx2 screening assay; format: functional; design: scale not given: direction of the effect not stated beside the values; details: 30 µM
SMILES,Percent Effect [1] [%],Percent Effect [2] [%]
CC(=O)N1CCCCC1c1nc(N)ncc1-c1ccccc1 (stereo not given),5.78,4.38
O=C(CCc1ccccc1)N1CCn2cc(CN3CCCC3)nc2C1,0.131,-15.9
CCc1noc(CNc2ccc(C(=O)N3CCCC(C)C3)cc2C)n1 (stereo not given),-1.27,19.1
COC1CCCN(Cc2nc(Cc3ccccc3F)no2)C1 (stereo not given),-7.18,6.38
Cc1nc(CC(=O)N2CCCN(c3ccc(C#N)cc3)CC2)cs1,-8.71,-26.6
Cc1ccc(N2CCCC(NCc3ccncc3)C2)nn1 (stereo not given),0.131,-14.5
Cc1noc2ncc(C(=O)NCC3CCOC3)cc12 (stereo not given),-2.88,16.2
CN1CC(=O)N(c2cnn(C)c2)CC12CCN(Cc1ccccc1)C2 (stereo not given),-0.707,-5.72
CN(CC(F)(F)F)C(=O)C1CSCN1C(=O)OC(C)(C)C (stereo not given),2.82,-9.84
Cc1noc(C)c1CCC(=O)NC(C)c1nnc2n1CCC2 (stereo not given),-0.635,-3.03
CC(Cn1cccn1)NC(=O)Nc1ccc(N(C)C)nc1 (stereo not given),1.98,-47.5
CNC(=O)c1ccc(C(=O)N2CCCC(n3cc(C)cn3)C2)cn1 (stereo not given),-5.95,-41.9
Cc1cnn(CC2CN(Cc3nnc(-c4occc4C)o3)CCO2)c1 (stereo not given),2.04,12.3
Cc1ccc(C(=O)N2C[C@@H]3OCCN(CCN4CCCC4)[C@@H]3C2)cn1,-1.02,3.78
CCOC(=O)N1CCN(c2nc(NC)c3ccccc3n2)CC1,-2.29,-9.78
Cn1nc(COc2cccnc2)c2c1CCN(c1cnccn1)C2,10.9,7.98
CCn1cc(CN2CCCn3nc(CNC(=O)C4CCC4)cc3C2)cn1,4.07,-31
CCOc1cccc(C(C)NC(=O)N2CCC(C(N)=O)CC2)c1 (stereo not given),-2,11.2
O=C(CN1CCCCC1Cn1cncn1)NC1CCN(C2CC2)CC1 (stereo not given),-0.234,-4.41
Cn1ccc(NC(=O)Cc2cccc(F)c2)n1,3.36,-9.92

SMILES,Percent Effect [1] [%],Percent Effect [2] [%]
Cc1ccsc1C(=O)NCCCn1nc2ccccn2c1=O,1.69,16.8
N#Cc1ccc(NCCNc2ccc(C(F)(F)F)cn2)nc1,-3.59,45.1
Cc1cc(C)n(CC2CCCCN2C(=O)c2ccc3c(c2)OCO3)n1 (stereo not given),-5.57,-5.42
COc1cc(C(=O)N(C2CC2)C2CC(=O)NC2=O)ccc1C (stereo not given),-3.91,3.11
Cc1cnn(CCNCc2csc(-c3ccc(F)cc3)n2)c1,-1.03,13.4
CC[C@@H]1N(CC2CC2)CCC[C@]12CCC(=O)N2CCOC,-4.31,-1.83
Cc1ccc(CN2CCC[C@]3(C(=O)O)CN(c4ncccn4)C[C@@H]3C2)o1,7.77,-25.5
CN(C)Cc1ccc(C2CCCCN2C(=O)c2cc(C3CC3)n[nH]2)cc1 (stereo not given),-1.82,2.95
Cc1nn(C)c(Cl)c1CNCc1cccnc1N1CCOCC1,-7.19,4.19
N#Cc1cccnc1N1CCC2(CCCN(C3CCOCC3)C2=O)C1 (stereo not given),-3.99,-16.3
c1ncn(CC2CN(CC3CCCC3)CCO2)n1 (stereo not given),2.9,-0.78
O=C(Nc1cccc(CN2CCOC2=O)c1)N1CCSCC1,-4.15,-52.5
CC(=O)Nc1nc(C(=O)N2CCCC2c2ccccc2C)cs1 (stereo not given),-0.698,1.85
Cc1cccc(CN2CCc3nnc(CO)n3CC2)n1,0.728,-10.4
COc1cccc(-n2nnc(C(=O)N3CCNC(=O)C3)c2C)c1,-6.06,-7.95
Cc1csc2c(N3CCC(NCCCc4ccncc4)CC3)ncnc12,8.8,-69.6
O=C(c1cc(Cl)cc(Cl)c1)N1CCN(c2nccs2)CC1,-0.345,-14.9
O=C(Cc1ccc2c(c1)OCCO2)N1CCCC(n2cccn2)C1 (stereo not given),-1.07,10.8
N#CC1(C(=O)N2CCN(Cc3cscn3)CC2)CCCC1,-0.171,9.21
CC(C)n1cc(CN2CCCN(C(=O)c3nccnc3N)CC2)cn1,6.6,-11.2
